Test results published in PubChem BioAssay.
For some assays here: Entries with a potency or affinity are not part of this list. The source made the active and inactive calls. Unless noted, how the calls were made is not given here.

Assays:
[1] = antimalarial activity against Dd2 strain (AID 2302;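 active means growth inhibition above 50% at the single 2 µM test dose, taken to imply half-maximal potency below 2 µM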;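 further: 0% = DMSO untreated growth and 100% = chloroquine plus artemisinin killed control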); details: P. falciparum Dd2 in RBCs, LDH growth readout, 72 h; at 2 µM; active compounds read high
[2] = human hepatoma cell viability loss – ATP luminescence, cytotoxicity control for P. falciparum antimalarial project, primary screen (AID 2303;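 active means inhibition above 50%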;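 further: 0% = DMSO wells and 100% = digitonin-killed cells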); details: HepG2 viability, 24-48 h, at 10 µM, active compounds read high
[3] = biological target: L-lactate dehydrogenase (Plasmodium falciparum (isolate CDC / Honduras)) (UniProt Q27743); assay: PfLDH activity inhibition – cell lysate, 3D7 strain, counter-screen for P. falciparum growth inhibition project (AID 2304);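 further: 0% = vehicle and 100% = reference inhibitor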; details: P. falciparum 3D7 crude extract, LDH APAD/NBT absorbance; at 2 µM; active compounds read high
[4] = inhibition of 3D7 malaria parasite growth – strain 3D7 (AID 2306);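 further: 0% = DMSO wells and 100% = chloroquine plus artemisinin control wells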; details: P. falciparum 3D7 erythrocytic growth, LDH absorbance, 72 h; at 2 µM; active compounds read high
[5] = biological target: Calcium-dependent protein kinase 1 (Plasmodium falciparum (isolate 3D7)) (UniProt P62344); assay: PfCDPK1 kinase inhibitors, biochemical, TCAMS library (AID 1159585; cut-off not given, nearly all actives have IC50 up to about 0.98 µM;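 further: inhibitors leave more ATP so luminescence rises with inhibition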); details: recombinant PfCDPK1, Kinase-Glo ATP depletion luminescence
[6] = biological target: Plasmodium falciparum protein kinase 6 (PK6, PF3D7_1337100) (UniProt Q8IDW1); assay: PfPK6 kinase inhibitors, biochemical, TCAMS library (AID 1159586); details: recombinant PfPK6, Kinase-Glo ATP depletion luminescence
[7] = biological target: Protein kinase 7 (PK7), Plasmodium falciparum 3D7 (PF3D7_0213400) (UniProt Q7YTF7); assay: inhibition of Plasmodium PK7 catalytic activity – biochemical, TCAMS antimalarial set, Kinase-Glo luminescence (AID 1159587); details: recombinant PfPK7, Kinase-Glo ATP depletion luminescence
[8] = biological target: Calcium-dependent protein kinase 4 (Plasmodium falciparum (isolate 3D7)) (UniProt Q8IBS5); assay: PfCDPK4 kinase inhibitors, biochemical, TCAMS library (AID 1159588; cut-off not given, nearly all actives have IC50 up to about 0.91 µM); details: recombinant PfCDPK4, Kinase-Glo ATP depletion luminescence
Chain of Calcium-dependent protein kinase 4 (Plasmodium falciparum (isolate 3D7)) (Q8IBS5 whole entry, looked up): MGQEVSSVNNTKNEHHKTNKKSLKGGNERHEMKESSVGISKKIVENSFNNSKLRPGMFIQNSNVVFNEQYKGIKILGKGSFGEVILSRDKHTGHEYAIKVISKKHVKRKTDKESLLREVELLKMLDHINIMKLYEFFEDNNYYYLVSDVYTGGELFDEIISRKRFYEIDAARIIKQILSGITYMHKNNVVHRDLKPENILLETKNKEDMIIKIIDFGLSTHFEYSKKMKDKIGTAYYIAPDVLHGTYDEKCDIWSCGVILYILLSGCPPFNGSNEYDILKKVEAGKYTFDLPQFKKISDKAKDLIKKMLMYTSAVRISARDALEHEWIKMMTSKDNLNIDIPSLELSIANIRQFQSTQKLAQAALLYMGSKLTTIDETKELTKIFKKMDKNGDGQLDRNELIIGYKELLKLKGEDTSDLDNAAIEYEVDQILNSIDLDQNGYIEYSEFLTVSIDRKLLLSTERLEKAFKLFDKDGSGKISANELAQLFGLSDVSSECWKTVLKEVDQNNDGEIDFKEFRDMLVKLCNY

Chain of Plasmodium falciparum protein kinase 6 (PK6, PF3D7_1337100) (Q8IDW1 1-305): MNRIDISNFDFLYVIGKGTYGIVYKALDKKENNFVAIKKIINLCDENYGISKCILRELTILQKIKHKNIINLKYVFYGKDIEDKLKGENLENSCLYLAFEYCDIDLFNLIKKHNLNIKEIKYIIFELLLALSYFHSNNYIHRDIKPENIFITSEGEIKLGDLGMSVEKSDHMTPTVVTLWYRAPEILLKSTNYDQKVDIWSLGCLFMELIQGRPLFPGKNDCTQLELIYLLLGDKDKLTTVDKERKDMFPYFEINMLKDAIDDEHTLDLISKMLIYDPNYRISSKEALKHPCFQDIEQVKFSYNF
Chain of Calcium-dependent protein kinase 1 (Plasmodium falciparum (isolate 3D7)) (P62344 whole entry, looked up): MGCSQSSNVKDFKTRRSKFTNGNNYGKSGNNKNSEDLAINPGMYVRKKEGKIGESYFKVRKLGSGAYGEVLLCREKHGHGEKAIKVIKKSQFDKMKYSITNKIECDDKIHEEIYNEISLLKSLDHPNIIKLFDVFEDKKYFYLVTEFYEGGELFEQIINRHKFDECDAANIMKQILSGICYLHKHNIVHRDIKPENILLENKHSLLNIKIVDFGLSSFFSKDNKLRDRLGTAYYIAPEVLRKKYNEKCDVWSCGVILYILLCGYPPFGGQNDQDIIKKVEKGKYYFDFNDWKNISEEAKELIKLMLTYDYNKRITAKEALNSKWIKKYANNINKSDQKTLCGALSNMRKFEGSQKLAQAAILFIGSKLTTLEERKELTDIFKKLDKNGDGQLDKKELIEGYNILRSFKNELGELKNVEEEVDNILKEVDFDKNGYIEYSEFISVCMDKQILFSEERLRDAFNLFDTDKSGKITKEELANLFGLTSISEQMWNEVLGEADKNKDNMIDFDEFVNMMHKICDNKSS
Chain of L-lactate dehydrogenase (Plasmodium falciparum (isolate CDC / Honduras)) (Q27743 whole entry, looked up): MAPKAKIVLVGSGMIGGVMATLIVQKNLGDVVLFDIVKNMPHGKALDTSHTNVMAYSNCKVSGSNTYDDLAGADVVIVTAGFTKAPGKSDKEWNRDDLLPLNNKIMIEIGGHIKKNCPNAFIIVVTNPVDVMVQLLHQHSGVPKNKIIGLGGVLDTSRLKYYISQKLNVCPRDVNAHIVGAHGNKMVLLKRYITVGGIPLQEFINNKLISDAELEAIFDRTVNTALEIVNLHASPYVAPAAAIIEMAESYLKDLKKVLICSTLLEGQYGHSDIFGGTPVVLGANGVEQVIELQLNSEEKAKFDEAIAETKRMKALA
Chain of Protein kinase 7 (PK7), Plasmodium falciparum 3D7 (PF3D7_0213400) (Q7YTF7 1-343): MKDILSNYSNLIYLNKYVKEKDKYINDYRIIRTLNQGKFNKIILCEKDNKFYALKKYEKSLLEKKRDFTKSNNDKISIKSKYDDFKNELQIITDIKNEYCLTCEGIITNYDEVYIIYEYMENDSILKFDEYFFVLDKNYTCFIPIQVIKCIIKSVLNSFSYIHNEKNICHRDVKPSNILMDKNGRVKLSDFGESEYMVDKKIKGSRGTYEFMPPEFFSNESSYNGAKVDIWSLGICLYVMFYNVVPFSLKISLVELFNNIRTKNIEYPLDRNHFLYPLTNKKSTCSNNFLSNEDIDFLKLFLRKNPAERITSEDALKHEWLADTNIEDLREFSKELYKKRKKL

O=C(NC1CCN(CCC[C@]2(c3ccc(Cl)c(Cl)c3)CCCN(C(=O)c3ccccc3)C2)CC1)c1ccc(F)cc1
inactive: inhibition [3] -1% | outcome [5] | outcome [6] | outcome [7] | outcome [8]
active: growth inhibition [1] 68% | inhibition [2] 52% | growth inhibition [4] 90%

O=C(Nc1cccc(CN2CCN(Cc3ccc(O)cc3)CC2)c1)c1cc2ccccc2o1
active: growth inhibition [4] 81%
inactive: growth inhibition [1] 12% | inhibition [2] 8% | inhibition [3] -3% | outcome [5] | outcome [6] | outcome [7] | outcome [8]

CN(C)c1ccc(CN2CCC(NC(=O)c3ccc(-c4cccc(F)c4)s3)CC2)cc1
inactive: growth inhibition [1] 18% | inhibition [3] -1% | outcome [5] | outcome [6] | outcome [7] | outcome [8]
active: inhibition [2] 55% | growth inhibition [4] 91%

CCN1CCC(NCc2ccc(-c3ccc(Cl)cc3)cc2)CC1
active: growth inhibition [4] 100%
inactive: growth inhibition [1] 33% | inhibition [2] 25% | inhibition [3] -2% | outcome [5] | outcome [6] | outcome [7] | outcome [8]

O=C(CCCc1ccccc1)Nc1cccc(N2CCC(N3CCN(c4ccccc4O)CC3)CC2)c1
inactive: growth inhibition [1] 41% | inhibition [2] 31% | inhibition [3] -1% | outcome [5] | outcome [6] | outcome [7] | outcome [8]
active: growth inhibition [4] 98%

COc1cccc(-c2csc(C(=O)NC3CCCCN(Cc4ccc(C(C)(C)C)cc4)C3)c2)c1 (stereo not given)
active: growth inhibition [1] 66% | growth inhibition [4] 97%
inactive: inhibition [2] 9% | inhibition [3] -2% | outcome [5] | outcome [6] | outcome [7] | outcome [8]

COc1ccc(CNc2nc(NCCc3ccccc3)c3cc(OC)c(OC)cc3n2)cc1OC
active: growth inhibition [1] 101% | growth inhibition [4] 100%
inactive: inhibition [2] 48% | inhibition [3] 3% | outcome [5] | outcome [6] | outcome [7] | outcome [8]

COc1ccc(OC)c2c1CCN(C)C2Cc1cccc2ccccc12 (stereo not given)
active: growth inhibition [1] 79% | growth inhibition [4] 91%
inactive: inhibition [2] 13% | inhibition [3] 7% | outcome [5] | outcome [6] | outcome [7] | outcome [8]

CN(C)c1ccc(CN2CCC(CNC(=O)c3cc(-c4ccccc4F)cs3)C2)cc1 (stereo not given)
active: growth inhibition [4] 101%
inactive: growth inhibition [1] 33% | inhibition [2] 35% | inhibition [3] 2% | outcome [5] | outcome [6] | outcome [7] | outcome [8]

Cc1sc(N2CCN(C)CC2)nc1C(=O)Nc1ccc(F)cc1C(F)(F)F
active: growth inhibition [1] 63% | growth inhibition [4] 92%
inactive: inhibition [2] 7% | inhibition [3] 4% | outcome [5] | outcome [6] | outcome [7] | outcome [8]

O=C(Nc1ccc(C(F)(F)F)cc1)NC1CCN(CCCCCNC(=O)[C@@H]2C[C@H]2c2ccc(Cl)c(Cl)c2)CC1
active: growth inhibition [4] 101%
inactive: growth inhibition [1] 45% | inhibition [2] 41% | inhibition [3] -7% | outcome [5] | outcome [6] | outcome [7] | outcome [8]

O=C(CC(=O)Nc1cc(Cl)cc(Cl)c1)Nc1cc(Cl)cc(Cl)c1
inactive: inhibition [2] -4% | inhibition [3] -2% | outcome [5] | outcome [6] | outcome [7] | outcome [8]
active: growth inhibition [1] 96% | growth inhibition [4] 95%

COc1ccc(CNC2CCN(C)CC2)cc1-c1ccc(S(=O)(=O)NCCc2ccccn2)cc1
inactive: growth inhibition [1] 17% | inhibition [2] 13% | inhibition [3] -5% | outcome [5] | outcome [6] | outcome [7] | outcome [8]
active: growth inhibition [4] 93%

Cc1cccc(NC(=O)c2ccc(C(=O)NC3CCN(CC4CCCCC4)C3)cc2)c1 (stereo not given)
inactive: growth inhibition [1] 3% | inhibition [2] 17% | inhibition [3] -3% | outcome [5] | outcome [6] | outcome [7] | outcome [8]
active: growth inhibition [4] 88%

Cc1cccc2[nH]c(-c3ccc(-c4cccc(NC(=O)c5ccncc5)c4)cc3)nc12
active: growth inhibition [4] 98%
inactive: growth inhibition [1] 8% | inhibition [2] 46% | inhibition [3] -7% | outcome [5] | outcome [6] | outcome [7] | outcome [8]

O=C(/C=C/c1ccc(Cl)c(Cl)c1)NCCCCCN1CCC(NC(=O)Nc2cccc(F)c2)CC1
inactive: growth inhibition [1] 6% | inhibition [2] 30% | inhibition [3] 2% | outcome [5] | outcome [6] | outcome [7] | outcome [8]
active: growth inhibition [4] 100%

CCN(CC)CCN(Cc1ccc(-c2ccc(C(F)(F)F)cc2)cc1)C(=O)Cn1c(CCC2CCCCC2)nc(=O)c2ccccc21
active: growth inhibition [4] 87%
inactive: growth inhibition [1] 25% | inhibition [2] 32% | inhibition [3] 3% | outcome [5] | outcome [6] | outcome [7] | outcome [8]

O=C(CC1CCCCC1)NCC(NCCCNc1cc(=O)c2ccccc2[nH]1)c1cc(Br)cc(Br)c1 (stereo not given)
active: growth inhibition [1] 52% | growth inhibition [4] 95%
inactive: inhibition [2] 8% | inhibition [3] 0% | outcome [5] | outcome [6] | outcome [7] | outcome [8]

O=C(Nc1ccccc1)N(Cc1ccccc1-c1cccc(CNCCc2ccccc2)c1)C1CCN(Cc2ccccc2)CC1
inactive: inhibition [3] 4% | outcome [5] | outcome [6] | outcome [7] | outcome [8]
active: growth inhibition [1] 59% | inhibition [2] 95% | growth inhibition [4] 100%

Cc1[nH]cnc1-c1cccc(NC(=O)c2cc3ccccc3s2)c1
inactive: growth inhibition [1] 48% | inhibition [2] 5% | inhibition [3] -5% | outcome [5] | outcome [6] | outcome [7] | outcome [8]
active: growth inhibition [4] 99%

NC(N)=Nc1ccc(Cc2ccc(N=C(N)N)cc2)cc1
active: growth inhibition [1] 94% | growth inhibition [4] 93%
inactive: inhibition [2] 35% | inhibition [3] -1% | outcome [5] | outcome [6] | outcome [7] | outcome [8]

Cc1cc(NCCCN2CCCC2=O)n2c(nc3ccccc32)c1C#N
active: growth inhibition [4] 93%
inactive: growth inhibition [1] 48% | inhibition [2] 4% | inhibition [3] -1% | outcome [5] | outcome [6] | outcome [7] | outcome [8]

COc1cccc(C(NC(=O)c2ccccc2)c2ccc3cccnc3c2O)c1 (stereo not given)
inactive: growth inhibition [1] 41% | inhibition [3] 2% | outcome [5] | outcome [6] | outcome [7] | outcome [8]
active: inhibition [2] 52% | growth inhibition [4] 89%

O=C([C@@H]1CCCCN1c1ccc([N+](=O)[O-])c2ccccc12)N1CCN(c2ncccn2)CC1
active: inhibition [2] 50% | growth inhibition [4] 97%
inactive: growth inhibition [1] 5% | inhibition [3] 5% | outcome [5] | outcome [6] | outcome [7] | outcome [8]

CCNc1cc(C(=O)N[C@@H](Cc2cc(F)cc(F)c2)[C@H](O)CNCc2cccc(C(F)(F)F)c2)cc(N2CCCCS2(=O)=O)c1
active: growth inhibition [1] 80% | growth inhibition [4] 99%
inactive: inhibition [2] 1% | inhibition [3] -8% | outcome [5] | outcome [6] | outcome [7] | outcome [8]

CCOc1cc(Cc2cnc(N)nc2N)cc(OCC)c1OCCCCC(=O)OC
inactive: growth inhibition [1] 0% | inhibition [2] -12% | inhibition [3] 0% | outcome [5] | outcome [6] | outcome [7] | outcome [8]
active: growth inhibition [4] 95%

Nc1ncc(-c2ccc(F)cc2)c2ccc(-c3cccc(F)c3)cc12
inactive: inhibition [2] 34% | inhibition [3] 3% | outcome [5] | outcome [6] | outcome [7] | outcome [8]
active: growth inhibition [1] 89% | growth inhibition [4] 99%

CCCCCCc1cnc2nc(N)nc(N)c2c1C
inactive: growth inhibition [1] 20% | inhibition [3] -8% | outcome [5] | outcome [6] | outcome [7] | outcome [8]
active: inhibition [2] 67% | growth inhibition [4] 93%

CC(C)CN1CCCN(Cc2cccc(NC(=O)c3cc4ccccc4s3)c2)CC1
active: growth inhibition [4] 87%
inactive: growth inhibition [1] 6% | inhibition [2] 5% | inhibition [3] 0% | outcome [5] | outcome [6] | outcome [7] | outcome [8]

CCN(CC)CCN(Cc1ccc(-c2ccc(C(F)(F)F)cc2)cc1)C(=O)Cn1c(CCc2cc(F)c(F)c(F)c2)nc(=O)c2ccccc21
inactive: inhibition [2] 31% | inhibition [3] -4% | outcome [5] | outcome [6] | outcome [7] | outcome [8]
active: growth inhibition [1] 70% | growth inhibition [4] 101%

O=C(Nc1ccnc(N2C[C@H]3C[C@@H]2CN3Cc2cccc(O)c2)c1)c1ccc(F)cc1
inactive: growth inhibition [1] 0% | inhibition [2] 2% | inhibition [3] 4% | outcome [5] | outcome [6] | outcome [7] | outcome [8]
active: growth inhibition [4] 92%

CCCC1N=C(N)N=C(N)N1c1cccc([N+](=O)[O-])c1 (stereo not given)
inactive: growth inhibition [1] 1% | inhibition [2] -4% | inhibition [3] 3% | outcome [5] | outcome [6] | outcome [7] | outcome [8]
active: growth inhibition [4] 96%

CN1CCC(N2CCN(Cc3ccc(-c4cccc(-c5nc6ccccc6[nH]5)c4)cc3)CC2)CC1
inactive: inhibition [2] 48% | inhibition [3] -1% | outcome [5] | outcome [6] | outcome [7] | outcome [8]
active: growth inhibition [1] 100% | growth inhibition [4] 99%

COc1ccc(CNC2CCN(C)CC2)cc1-c1ccc(S(=O)(=O)NCCc2ccccn2)c(F)c1
active: growth inhibition [1] 55% | growth inhibition [4] 101%
inactive: inhibition [2] 3% | inhibition [3] 1% | outcome [5] | outcome [6] | outcome [7] | outcome [8]

O=S(=O)(Nc1ccc(CCN2CCCCC2CCN2CCCC2)cc1)c1cccc2cccnc12 (stereo not given)
inactive: growth inhibition [1] 0% | inhibition [2] 20% | inhibition [3] 1% | outcome [5] | outcome [6] | outcome [7] | outcome [8]
active: growth inhibition [4] 100%

COC(=O)c1ccc(Nc2nccc(Nc3ccc(Oc4ccccc4)cc3)n2)cc1
inactive: growth inhibition [1] 15% | inhibition [2] -10% | inhibition [3] 7% | outcome [5] | outcome [6] | outcome [7] | outcome [8]
active: growth inhibition [4] 93%

Cc1cccc2[nH]c(-c3ccc(-c4ccc(CN5CCN(CCC#N)CC5)cc4)cc3)nc12
active: growth inhibition [4] 91%
inactive: growth inhibition [1] 27% | inhibition [2] 48% | inhibition [3] 0% | outcome [5] | outcome [6] | outcome [7] | outcome [8]

CCn1cc2c3c(cc(C(=O)N[C@@H](Cc4ccccc4)[C@H](O)CNCc4cccc(OC)c4)cc31)N(C)S(=O)(=O)CC2
inactive: inhibition [2] -12% | inhibition [3] 0% | outcome [5] | outcome [6] | outcome [7] | outcome [8]
active: growth inhibition [1] 97% | growth inhibition [4] 99%

Cc1ccc(C2CCN(CCCCNC(=O)c3ccc(NC(=O)c4ccc(Cl)cc4)cc3)CC2)c(C)c1
inactive: growth inhibition [1] 10% | inhibition [2] 23% | inhibition [3] -1% | outcome [5] | outcome [6] | outcome [7] | outcome [8]
active: growth inhibition [4] 96%

Cc1cc(-c2nc3cncc(-c4cccc(CN5CCCC5Cc5cccnc5)c4)c3n2C)nn1C (stereo not given)
active: growth inhibition [1] 73% | growth inhibition [4] 83%
inactive: inhibition [2] -7% | inhibition [3] -1% | outcome [5] | outcome [6] | outcome [7] | outcome [8]
